Reference: PubChem BioAssay AID1159580 (chemical genetic matrix, 2015)
“And” between values parts separate entries of the source, which are not always exact repeats. Equal values may be shown once. The whole screen tested about 5,500 compounds, of which about 2,000 (36%) were called active. About 18% were inconclusive and are not listed. Rule as the data show it: active = normalized growth mostly below about 0.91 (no sharp cut-off); inconclusive = no clear call, values can overlap the other calls; inactive = mostly above about 0.92. Some of the results follow.

Experiment: chemical genetic growth profiling, strain panel (AID 1159580);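 also: tested at 20 µM; growth read once vehicle control cultures reached saturation at 30 °C; 1 = growth at the plate median or of vehicle wells; lower values mean less growth of the strain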
Settings: S. cerevisiae deletion strains, growth OD

Measured: normalized growth

CN1C(=O)CCS(=O)(=O)C1c1ccc(Cl)cc1 (stereo unspecified)
inactive: locus YAL013W, strain DEP1, stronger effect = lower value 1.01 | locus YAL021C, strain ccr4, stronger effect = lower value 0.981 | locus YAL026C, strain drs2, stronger effect = lower value 0.982 | locus YAL030W, strain snc1, stronger effect = lower value 0.992 | locus YAL040C, strain CLN3, stronger effect = lower value 1.03 | locus YBL061C, strain skt5, stronger effect = lower value 1 | locus YBR009C, strain hhf1, stronger effect = lower value 0.953 | locus YBR021W, strain FUR4, stronger effect = lower value 1.02 | locus YBR023C, strain chs3, stronger effect = lower value 0.995 | locus YBR171W, strain sec66, stronger effect = lower value 0.988 | locus YBR229C, strain ROT2, stronger effect = lower value 1.01 | locus YBR231C, strain swc5, stronger effect = lower value 0.965 | locus YBR279W, strain paf1, stronger effect = lower value 0.99 | locus YCL011C, strain gbp2, stronger effect = lower value 1.01 | locus YCL016C, strain dcc1, stronger effect = lower value 1.01 | locus YCL029C, strain bik1, stronger effect = lower value 1.02 | locus YCL061C, strain MRC1 (second series), stronger effect = lower value 0.999 | locus YCL061C, strain MRC1, stronger effect = lower value 0.99 | locus YCL069W, strain vba3, stronger effect = lower value 0.949 | locus YCR088W, strain abp1, stronger effect = lower value 0.982 | locus YDL005C, strain med2, stronger effect = lower value 0.991 | locus YDL035C, strain GPR1, stronger effect = lower value 1.02 | locus YDL040C, strain nat1, stronger effect = lower value 0.973 | locus YDL074C, strain BRE1, stronger effect = lower value 1.04 | locus YDL101C, strain DUN1, stronger effect = lower value 1.02 | locus YDL134C, strain PPH21, stronger effect = lower value 1.01 | locus YDL185W, strain tfp1, stronger effect = lower value 1.03 | locus YDL192W, strain arf1, stronger effect = lower value 1.01 | locus YDR001C, strain nth1, stronger effect = lower value 0.976 | locus YDR069C, strain doa4, stronger effect = lower value 0.971 | locus YDR101C, strain arx1, stronger effect = lower value 1.01 | locus YDR137W, strain rgp1, stronger effect = lower value 0.993 | locus YDR150W, strain NUM1, stronger effect = lower value 1.01 and 1 | locus YDR159W, strain sac3, stronger effect = lower value 0.883 | locus YDR162C, strain NBP2, stronger effect = lower value 1.02 | locus YDR195W, strain ref2 0.956 | locus YDR297W, strain sur2, stronger effect = lower value 0.983 | locus YDR318W, strain mcm21, stronger effect = lower value 1.01 | locus YDR334W, strain swr1, stronger effect = lower value 0.951 | locus YDR335W, strain msn5, stronger effect = lower value 0.972 | locus YDR363W, strain ESC2, stronger effect = lower value 1.03 | locus YDR388W, stronger effect = lower value 1.01 | locus YDR392W, strain spt3, stronger effect = lower value 0.939 | locus YDR502C, strain sam2, stronger effect = lower value 1.01 | locus YEL003W, strain gim4, stronger effect = lower value 0.982 | locus YEL037C, strain rad23, stronger effect = lower value 0.982 | locus YEL061C, strain CIN8 (second series), stronger effect = lower value 0.995 | locus YEL061C, strain CIN8, stronger effect = lower value 1.01 | locus YER002W, strain NOP16, stronger effect = lower value 1.01 | locus YER015W, strain faa2, stronger effect = lower value 0.985 | locus YER016W, strain bim1, stronger effect = lower value 1.03 | locus YER110C, stronger effect = lower value 1.01 | locus YER111C, strain swi4, stronger effect = lower value 0.996 | locus YER155C, strain BEM2 (second series), stronger effect = lower value 1 | locus YER155C, strain BEM2, stronger effect = lower value 1.01 | locus YER167W, strain BCK2, stronger effect = lower value 1.01 | locus YFR010W, strain ubp6, stronger effect = lower value 0.954 | locus YGL078C, strain dbp3, stronger effect = lower value 0.998 | locus YGL086W, strain mad1, stronger effect = lower value 1.01 | locus YGL167C, strain pmr1, stronger effect = lower value 0.963 | locus YGL173C, strain kem1, stronger effect = lower value 0.953 | locus YGL227W, strain vid30, stronger effect = lower value 0.98 | locus YGL240W, strain doc1, stronger effect = lower value 0.963 | locus YGL248W, strain PDE1, stronger effect = lower value 1.01 | locus YGL253W, strain hxk2, stronger effect = lower value 0.995 | locus YGR078C, strain PAC10, stronger effect = lower value 1.02 | locus YGR135W, strain pre9, stronger effect = lower value 1.01 | locus YGR229C, strain SMI1, stronger effect = lower value 1.03 | locus YGR252W, strain gcn5, stronger effect = lower value 1.01 | locus YHR013C, strain ard1, stronger effect = lower value 0.982 | locus YHR027C, strain rpn1, stronger effect = lower value 0.98 | locus YHR030C, strain SLT2, stronger effect = lower value 1.01 and 0.973 | locus YHR079C, strain IRE1 (second series), stronger effect = lower value 1.02 | locus YHR079C, strain IRE1, stronger effect = lower value 0.97 | locus YHR094C, strain hxt1, stronger effect = lower value 1.01 | locus YHR129C, strain ARP1, stronger effect = lower value 1.01 | locus YHR142W, strain chs7, stronger effect = lower value 0.975 | locus YHR200W, strain rpn10, stronger effect = lower value 1.01 | locus YIL066C, strain RNR3, stronger effect = lower value 1.02 | locus YIL073C, strain SPO22, stronger effect = lower value 1.05 | locus YIL125W, strain kgd1, stronger effect = lower value 1.01 | locus YIR030C, strain dcg1, stronger effect = lower value 1.01 | locus YJL092W, strain hpr5, stronger effect = lower value 0.997 | locus YJL095W, strain BCK1 (second series), stronger effect = lower value 0.977 | locus YJL095W, strain BCK1, stronger effect = lower value 1.04 and 0.994 | locus YJL115W, strain asf1, stronger effect = lower value 0.967 | locus YJL129C, strain trk1, stronger effect = lower value 0.994 | locus YJL134W, strain LCB3, stronger effect = lower value 1.01 | locus YJL154C, strain vps35, stronger effect = lower value 0.989 | locus YJL164C, strain tpk1, stronger effect = lower value 0.997 | locus YJL166W, strain qcr8, stronger effect = lower value 0.943 | locus YJL168C, strain set2, stronger effect = lower value 1.01 | locus YJL187C, strain SWE1 (second series), stronger effect = lower value 1.03 | locus YJL187C, strain SWE1, stronger effect = lower value 0.994 | locus YJR043C, strain POL32, stronger effect = lower value 1.02 | locus YJR066W, strain TOR1, stronger effect = lower value 0.885
